Source: PubChem BioAssay
The source made the active and inactive calls. Unless noted, no rule for the calls is given here.

Legend:
[1] = HepG2 liver cancer cell viability effects, profiling panel, resazurin fluorescence, 24 h, PK04 Diversity Set (AID 1172); conditions: higher = more signal
[2] = basal S. cerevisiae growth modulation, no modifier, primary screen, OD600, strain BY4716, 24 h, basal condition (AID 1173); conditions: OD600, 24 h, higher = more signal, called active from +8 up or from −8 down
[3] = MM1S myeloma cell viability, profiling panel, resazurin fluorescence, basal, 24 h, PK04 Diversity Set (AID 1174); conditions: higher = more signal, called active from +8 up or from −8 down;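 also: MM1S multiple myeloma cell line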
[4] = molecular target: Dihydroorotate dehydrogenase (quinone), mitochondrial (Plasmodium falciparum (isolate 3D7)) (UniProt Q08210); experiment: PfDHODH enzyme inhibitors, primary screen, biochemical, C-terminal His tag, absorbance 600 nm (AID 1175); conditions: DCIP absorbance 600 nm, higher = more signal, called active from +8 up or from −8 down;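 also: recombinant parasite enzyme with a five histidine tag at its C terminus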
[5] = P. aeruginosa biofilm formation inhibitors, primary screen, strain PAO1, LB-PBS medium, absorbance 600 nm (AID 1176); conditions: P. aeruginosa PAO1 growth/biofilm, A600, 12 h; higher = more signal
[6] = S. cerevisiae RM11-1a growth modifiers, primary screen, strain RM11-1a, OD600, basal, 24 h (AID 1177); conditions: OD600, 24 h, higher = more signal, called active from +8 up or from −8 down;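 also: cultures grown under basal conditions with no added stressor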
[7] = E. coli acrAB mutant growth effects, primary screen, E. coli filamentation inducers, strain DRC39, OD650, 24 h (AID 1178); conditions: higher = more signal, called active from +8 up or from −8 down;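 also: growth measured as culture turbidity by optical density at 650 nm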
[8] = E. coli acrAB mutant growth effects, primary screen, E. coli filamentation inducers, strain DRC39, OD650, 48 h (AID 1179);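 also: screen aims at cell division blockers that make cells filament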; conditions: E. coli DRC39 delta-acrAB growth, higher = more signal, called active from +8 up or from −8 down
[9] = RPMI8226 myeloma cell viability, profiling panel, resazurin fluorescence, basal, 24 h, PK04 Diversity Set (AID 1180); conditions: higher = more signal;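 also: RPMI8826 multiple myeloma cell line at 5000 cells per well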
[10] = molecular target: E3 ubiquitin-protein ligase XIAP (Homo sapiens) (UniProt P98170); experiment: XIAP binders, primary screen, biophysical, small-molecule microarray, fluorescence 635 nm (AID 1181); conditions: small-molecule microarray binding, higher = more signal;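 also: score merges 667 nm emission and signal to noise over triplicate slides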
[11] = system: XIP peptide (Xip251-270) binding; experiment: small-molecule binders of XIP peptide, primary screen, biochemical, small-molecule microarray, fluorescence 635/667 nm, 0.1 µg/mL protein (AID 1182); conditions: fluorescent protein binding, 635 nm, higher = more signal, called active from +8 up or from −8 down
[12] = system: XIP peptide (Xip251-270); experiment: small-molecule binders of XIP peptide, primary screen, biochemical, small-molecule microarray, fluorescence 635/667 nm, 0.5 µg/mL protein (AID 1183); conditions: small-molecule microarray binding, fluorescence 635 nm; higher = more signal
[13] = Plasmodium falciparum growth inhibition, primary screen, strain 3D7, DAPI fluorescence, 100 nL (AID 1184);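 also: parasites grown inside human red blood cells in medium with human serum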; conditions: P. falciparum 3D7 growth, 3 d, higher = more signal
[14] = molecular target: Homeobox protein Hox-A13 (Mus musculus) (UniProt Q62424); experiment: inhibitors of HoxA13-DNA binding, primary screen, biochemical, fluorescence polarization, labeled oligonucleotide (AID 1185); conditions: 15 min, higher = more signal, called active from +8 up or from −8 down
[15] = inhibitors of hydroxyurea-induced Chk1 phosphorylation, primary screen, imaging, HeLa, phospho-Chk1 antibody, percent positive cells (AID 1186); conditions: hydroxyurea-induced phospho-Chk1 immunofluorescence imaging, higher = more signal
[16] = inhibitors of hydroxyurea-induced Chk1 phosphorylation, primary screen, imaging, HeLa, phospho-Chk1 nuclear intensity (AID 1187); conditions: hydroxyurea-induced phospho-Chk1 immunofluorescence imaging, higher = more signal

E3 ubiquitin-protein ligase XIAP (Homo sapiens), sequence (P98170 whole entry, looked up): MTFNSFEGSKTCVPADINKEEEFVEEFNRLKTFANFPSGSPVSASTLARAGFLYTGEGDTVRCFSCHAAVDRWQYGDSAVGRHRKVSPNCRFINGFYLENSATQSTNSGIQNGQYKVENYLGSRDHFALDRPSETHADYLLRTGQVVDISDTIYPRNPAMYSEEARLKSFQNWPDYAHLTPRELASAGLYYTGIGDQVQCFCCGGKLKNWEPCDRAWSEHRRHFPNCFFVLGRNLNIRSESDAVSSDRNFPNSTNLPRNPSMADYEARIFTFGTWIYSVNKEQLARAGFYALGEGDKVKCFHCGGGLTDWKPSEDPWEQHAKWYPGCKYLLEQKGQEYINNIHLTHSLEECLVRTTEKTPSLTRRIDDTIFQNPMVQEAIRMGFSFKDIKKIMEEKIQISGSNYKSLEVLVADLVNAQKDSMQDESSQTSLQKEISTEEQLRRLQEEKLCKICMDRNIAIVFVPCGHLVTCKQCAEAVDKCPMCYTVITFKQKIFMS
Homeobox protein Hox-A13 (Mus musculus), sequence (Q62424 whole entry, looked up): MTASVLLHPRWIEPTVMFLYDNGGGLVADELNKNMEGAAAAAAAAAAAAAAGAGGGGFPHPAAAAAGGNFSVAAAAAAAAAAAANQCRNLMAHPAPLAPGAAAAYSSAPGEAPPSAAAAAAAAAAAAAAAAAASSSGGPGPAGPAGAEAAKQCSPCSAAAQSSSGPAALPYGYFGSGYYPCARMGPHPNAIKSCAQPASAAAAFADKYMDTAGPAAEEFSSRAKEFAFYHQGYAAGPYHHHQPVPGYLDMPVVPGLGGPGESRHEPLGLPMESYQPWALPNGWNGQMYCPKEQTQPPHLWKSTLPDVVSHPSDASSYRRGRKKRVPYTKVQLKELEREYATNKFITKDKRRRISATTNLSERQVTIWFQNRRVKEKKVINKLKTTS
Dihydroorotate dehydrogenase (quinone), mitochondrial (Plasmodium falciparum (isolate 3D7)), sequence (Q08210 whole entry, looked up): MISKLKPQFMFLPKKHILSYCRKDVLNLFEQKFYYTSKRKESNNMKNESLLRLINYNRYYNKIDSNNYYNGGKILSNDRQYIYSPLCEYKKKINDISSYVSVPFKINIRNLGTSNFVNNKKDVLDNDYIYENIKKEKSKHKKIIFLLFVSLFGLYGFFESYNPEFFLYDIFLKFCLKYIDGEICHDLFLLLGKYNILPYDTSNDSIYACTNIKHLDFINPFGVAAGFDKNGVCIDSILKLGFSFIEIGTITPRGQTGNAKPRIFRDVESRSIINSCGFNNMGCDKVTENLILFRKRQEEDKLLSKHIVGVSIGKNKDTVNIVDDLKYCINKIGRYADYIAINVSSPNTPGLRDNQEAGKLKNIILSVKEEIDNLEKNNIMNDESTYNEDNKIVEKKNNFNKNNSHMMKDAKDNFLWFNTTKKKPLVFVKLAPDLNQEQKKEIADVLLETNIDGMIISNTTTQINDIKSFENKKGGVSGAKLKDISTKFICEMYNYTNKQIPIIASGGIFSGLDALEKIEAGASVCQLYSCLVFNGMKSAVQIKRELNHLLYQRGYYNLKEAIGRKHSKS

For `O=C1O[C@@H](c2ccccc2)[C@@H](c2ccccc2)N2[C@@H](c3ccc(OCCO)cc3)[C@]3(C(=O)Nc4ccc(C#CCCO)cc43)[C@@H](C(=O)Nc3nc4ccccc4s3)[C@H]12`, the z-score [1] was 1.44, the z-score [2] was 0.799 (inactive) and the z-score [3] was 1 (inactive). The composite z-score [4] was -0.812 (inactive), the z-score [5] was 0.89 (inactive) and the z-score [6] was 0.25 (inactive). For the same compound, the z-score [7] was 0.042 (inactive), the z-score [8] was -0.366 (inactive) and the z-score [9] was 1.51. For the same compound, the composite z-score [10] was 0.0225, the composite z-score [11] was 0.469 (inactive) and the composite z-score [12] was 0.487. The z-score [13] was -1.86, the z-score [14] was 1.8 (inactive) and the z-score [15] was -0.234 (inactive). For the same compound, the z-score [16] was -0.41 (inactive).

For `C[N+](C)(C)CCCCCCNC(=O)[C@H]1C[C@H]2C(=O)NCC(=O)N2[C@H]1c1cccc(OCCO)c1`, the z-score [1] was 0.547, the z-score [2] was -0.316 (inactive) and the z-score [3] was -0.0342 (inactive). For the same compound, the composite z-score [4] was -0.97 (inactive), the z-score [5] was -0.0743 (inactive) and the z-score [6] was 0.254 (inactive). For the same compound, the z-score [7] was -0.129 (inactive), the z-score [8] was -0.285 (inactive) and the z-score [9] was -0.252. For the same compound, the composite z-score [10] was 0.0402, the composite z-score [11] was 1.32 (inactive) and the composite z-score [12] was 0.695. The z-score [13] was 0.138, the z-score [14] was -3.97 (inactive) and the z-score [15] was 0.145 (inactive). For the same compound, the z-score [16] was 0.136 (inactive).

With `C=C(CCCC)C(=O)CC[C@H](OC(C)=O)c1ccccc1OCCO` the z-score [1] was -1.32, the z-score [2] was -2.49 (inactive) and the z-score [3] was -2.2 (inactive). For the same compound, the composite z-score [4] was -0.573 (inactive), the z-score [5] was -1.24 (inactive) and the z-score [6] was 0.0549 (inactive). For the same compound, the z-score [7] was -1.17 (inactive), the z-score [8] was -1.1 (inactive) and the z-score [9] was -2.13. The composite z-score [10] was -0.0696, the composite z-score [11] was 0.551 (inactive) and the composite z-score [12] was 0.439. The z-score [13] was -2.52, the z-score [14] was -5.49 (inactive) and the z-score [15] was -0.384 (inactive). For the same compound, the z-score [16] was 0.126 (inactive).

In the case of `COC(=O)[C@@]1(Cc2ccc(F)cc2)[C@H]2c3cc(C(=O)N4CCCC4)n(CCO)c3C[C@H]2CN1C(=O)c1ccccc1`, the z-score [1] is reported as -0.31, the z-score [2] is reported as 0.894 (inactive) and the z-score [3] is reported as -1.38 (inactive). For the same compound, the composite z-score [4] was -0.757 (inactive), the z-score [5] was -0.278 (inactive) and the z-score [6] was 0.302 (inactive). For the same compound, the z-score [7] was 0.0412 (inactive), the z-score [8] was -0.654 (inactive) and the z-score [9] was -0.908. For the same compound, the composite z-score [10] was -0.16, the composite z-score [11] was -0.33 (inactive) and the composite z-score [12] was 0.676. The z-score [13] was -1.26, the z-score [14] was -5.44 (inactive) and the z-score [15] was -0.961 (inactive). For the same compound, the z-score [16] was -0.836 (inactive).

With `C=CCNC(=O)[C@@H]1[C@H]2C(=O)O[C@H](c3ccccc3)[C@H](c3ccccc3)N2[C@H](c2ccc(O)cc2)[C@@]12C(=O)Nc1ccc(C#CC3(O)CCCCCC3)cc12` the z-score [1] was -0.285, the z-score [2] was 0.0504 (inactive) and the z-score [3] was -0.205 (inactive). For the same compound, the composite z-score [4] was 0.0708 (inactive), the z-score [5] was 0.498 (inactive) and the z-score [6] was 0.117 (inactive). For the same compound, the z-score [7] was 0.6 (inactive), the z-score [8] was 0.0092 (inactive) and the z-score [9] was -1.57. For the same compound, the composite z-score [10] was -0.154, the composite z-score [11] was 0.237 (inactive) and the composite z-score [12] was -0.251. For the same compound, the z-score [13] was 0.516, the z-score [14] was -3.49 (inactive) and the z-score [15] was -0.326 (inactive). For the same compound, the z-score [16] was -0.0283 (inactive).

For `CC(C)C[C@H]1NC(=O)[C@@]23C(=O)N[C@@H](Cc4ccccc4)C2[C@H](C)[C@@]2(C)O[C@H]2C3/C=C/C/C=C\CNC(=O)[C@@H]2CCCN2C1=O` (stereo not given in full), the z-score [1] was -0.706, the z-score [2] was -1.43 (inactive) and the z-score [3] was -0.0195 (inactive). For the same compound, the composite z-score [4] was -0.742 (inactive), the z-score [5] was 0.352 (inactive) and the z-score [6] was -0.162 (inactive). For the same compound, the z-score [7] was -0.467 (inactive), the z-score [8] was -0.0699 (inactive) and the z-score [9] was 0.476. The composite z-score [10] was 0.155, the composite z-score [11] was 1.73 (inactive) and the composite z-score [12] was 0.0626. The z-score [13] was 1.18, the z-score [14] was -5.47 (inactive) and the z-score [15] was 0.216 (inactive). For the same compound, the z-score [16] was 0.162 (inactive).

For `COC(=O)[C@@]1(CCS(=O)(=O)c2ccccc2)N=C(c2ccc(OCCCO)cc2)O[C@H]1c1ccccc1N=[N+]=[N-]`, the z-score [1] was -0.705, the z-score [2] was 0.905 (inactive) and the z-score [3] was -2.87 (inactive). The composite z-score [4] was -0.279 (inactive), the z-score [5] was 0.246 (inactive) and the z-score [6] was 1.09 (inactive). For the same compound, the z-score [7] was 0.399 (inactive), the z-score [8] was -1.12 (inactive) and the z-score [9] was -1.64. For the same compound, the composite z-score [10] was -0.0374, the composite z-score [11] was 1.61 (inactive) and the composite z-score [12] was 0.79. For the same compound, the z-score [13] was -1.98, the z-score [14] was -3.19 (inactive) and the z-score [15] was -0.305 (inactive). The z-score [16] was -0.0592 (inactive).

With `COC(=O)[C@H](Cc1ccc(O)cc1)N1CC2=CCCC=C[C@@H]2[C@H]1[C@H](O)Cc1ccccc1` the z-score [1] was 0.969, the z-score [2] was -2.95 (inactive) and the z-score [3] was 0.658 (inactive). The composite z-score [4] was -0.574 (inactive), the z-score [5] was 0.106 (inactive) and the z-score [6] was -0.889 (inactive). The z-score [7] was 1.34 (inactive), the z-score [8] was 1.34 (inactive) and the z-score [9] was 0.601. The composite z-score [10] was -0.219, the composite z-score [11] was -0.0324 (inactive) and the composite z-score [12] was 0.419. The z-score [13] was -1.63, the z-score [14] was -8.16 (active) and the z-score [15] was -1.09 (inactive). The z-score [16] was -1.18 (inactive).

With `COC(=O)C1=CC(CCCO)=CC(c2ccc(CN3CCCC3)cc2)N(Cc2sc3ccccc3c2Cl)C=C1C(=O)OC` (stereo not given) the z-score [1] was 0.666, the z-score [2] was -2.54 (inactive) and the z-score [3] was 0.691 (inactive). The composite z-score [4] was -1.63 (inactive), the z-score [5] was 0.186 (inactive) and the z-score [6] was -1.62 (inactive). The z-score [7] was 0.735 (inactive), the z-score [8] was 1.29 (inactive) and the z-score [9] was 0.85. The composite z-score [10] was -0.0084, the composite z-score [11] was 4.74 (inactive) and the composite z-score [12] was 0.916. For the same compound, the z-score [13] was -1.95, the z-score [14] was -1.23 (inactive) and the z-score [15] was -0.438 (inactive). For the same compound, the z-score [16] was -0.402 (inactive).

With `COc1ccc(NN2C(C(O)c3ccc(OC)cc3)C=CC3C(=O)N(C4CCCCC4)C(=O)C32)cc1` (stereo not given) the z-score [1] was 1.52, the z-score [2] was -0.365 (inactive) and the z-score [3] was 0.363 (inactive). For the same compound, the composite z-score [4] was -0.809 (inactive), the z-score [5] was 1.05 (inactive) and the z-score [6] was 0.107 (inactive). For the same compound, the z-score [7] was -0.447 (inactive), the z-score [8] was 0.703 (inactive) and the z-score [9] was 0.346. For the same compound, the composite z-score [10] was 0.229, the composite z-score [11] was 1.3 (inactive) and the composite z-score [12] was 0.7. For the same compound, the z-score [13] was -0.346, the z-score [14] was -4.51 (inactive) and the z-score [15] was -1.28 (inactive). The z-score [16] was -1.13 (inactive).
